These results are taken from publication PMC5540273 (PLoS ONE, 2017).

Some test systems named below: GRK4; GRK7; GSK3A; GSK3B; HCK; HIPK1; HIPK2; HIPK3; HIPK4.
Common to all, as to conditions: concentration: 1 μM, replicates: in singlicate; n = 1
The test system of another test is T1, HASPIN.
T1 construct: gene GSG2
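Note: KINOMEscan kinase panel screen.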

With `Cl.Nc1ncnc2occ(-c3ccc(NC(=O)Nc4cc(C(F)(F)F)ccc4F)cc3)c12` [SB-707548], the “%Inh” value with GRK4 came to 0%; with GRK7, 0%; in the test on GSK3A, 68%; with GSK3B it was 8%; with HASPIN it was 0%; in the test on HCK it was 71%. Besides, the “%Inh” value came out at 63% in the test with HIPK1, 50% in the test with HIPK2, 77% in the test on HIPK3 and 99.2% in the test with HIPK4.

In the case of `O=c1cc(N2CCOCC2)nc2n(Cc3cccc(Cl)c3Cl)c(C3CC3)nn12` [GSK2358994], the “%Inh” value with GRK4 amounted to 0%; in the test with GRK7, 0%; in the test on GSK3A, 4%; with GSK3B it was 0%; with HASPIN, 0%; in the test on HCK, 0%. Besides, the “%Inh” value came out at 16% in the test on HIPK1, 0% with HIPK2, 16% with HIPK3 and 0% with HIPK4.

As to `Cc1c(Cn2c(C)nn3c(=O)cc(N4CCOC(C)C4)nc23)cccc1C(F)(F)F` (stereo not shown) [GSK2344444], the “%Inh” value in the test on GRK4 amounted to 0%; in the test with GRK7 it was 0%; in the test with GSK3A, 0%; in the test with GSK3B it was 10%; in the test on HASPIN, 0%; in the test on HCK, 0%. Besides, the “%Inh” value in the test with HIPK1 is recorded as 0%; in the test with HIPK2, 0%; with HIPK3, 7%; in the test with HIPK4 it was 0%.

With `NS(=O)(=O)c1cccc(-c2ccc3nccc(-c4cccc(S(N)(=O)=O)c4)c3c2)c1` [GW867253], the “%Inh” value in the test with GRK4 is 26%; in the test on GRK7, 0%; with GSK3A, 0%; with GSK3B it was 52%; with HASPIN it was 64%; in the test with HCK it was 20%. Also, the “%Inh” value in the test with HIPK1 is reported as 37%; in the test with HIPK2, 29%; in the test on HIPK3 it was 27%; in the test with HIPK4, 0%.

As to `N#Cc1ccc(-c2cc(-c3c[nH]nc3-c3ccccn3)ccn2)cc1` [GW693028], the “%Inh” value with GRK4 is reported as 3%; with GRK7, 0%; in the test on GSK3A, 12%; in the test with GSK3B it was 4%; with HASPIN it was 0%; in the test on HCK, 0%. The “%Inh” value with HIPK1, in the test with HIPK2, in the test on HIPK3 and in the test with HIPK4 was 0% throughout.

`COc1cc2c(cc1OCCN1CCN(C)CC1)ncc1c3ccc(C#N)cc3[nH]c21`: the “%Inh” value worked out at 0% in the test on GRK4; 0% in the test with GRK7; 0% in the test with GSK3A; 0% in the test on GSK3B; 76% in the test on HASPIN; 0% in the test on HCK. The “%Inh” value came to 97.6% with HIPK1, 100% with HIPK2, 96% in the test with HIPK3 and 55% in the test with HIPK4.

With `COc1ccc(Nc2nccc(N3CCC(NC(=O)Nc4cc(C)ccc4C)C3)n2)cc1` (stereo not shown) [GSK1379741], the “%Inh” value with GRK4 came to 0%; in the test with GRK7, 0%; in the test with GSK3A, 0%; in the test with GSK3B, 18%; in the test with HASPIN it was 0%; in the test with HCK it was 0%. Besides, the “%Inh” value in the test on HIPK1 amounted to 0%; with HIPK2, 0%; in the test with HIPK3 it was 16%; in the test with HIPK4, 0%.

On to `CN1c2ccc(CNc3ccc(F)cc3)cc2-c2c(cnn2C)S1(=O)=O`, for which the “%Inh” value with GRK4 stood at 0%; in the test on GRK7, 0%; in the test on GSK3A it was 22%; in the test on GSK3B it was 0%; in the test with HASPIN, 33%; with HCK, 4%. The “%Inh” value with HIPK1 came to 35%; with HIPK2 it was 0%; in the test on HIPK3 it was 0%; with HIPK4 it was 0%.

With `Cc1cn2c(=O)cc(N3CCOCC3)nc2n1Cc1cccc(Cl)c1Cl` [GSK2334006], the “%Inh” value in the test on GRK4 turned out to be 0%; with GRK7 it was 0%; with GSK3A, 11%; in the test on GSK3B it was 13%; with HASPIN it was 11%; in the test with HCK, 16%. Also, the “%Inh” value in the test on HIPK1 amounted to 0%; with HIPK2, 0%; in the test on HIPK3, 18%; in the test on HIPK4, 6%.

Turning to `COC(=O)Nc1nc2cc(Oc3ccc(NC(=O)Nc4cc(F)ccc4F)cc3)ccc2[nH]1.Cl` [GW701424], the “%Inh” value is given as 0% with GRK4; 0% with GRK7; 3% in the test on GSK3A; 11% with GSK3B; 0% in the test with HASPIN; 6% with HCK. The “%Inh” value came to 0% with HIPK1, 0% with HIPK2, 5% with HIPK3 and 29% with HIPK4.

As to `Cl.Oc1cccc(Nc2ccnc3cc(-c4ccncc4)ccc23)c1` [GW494601], the “%Inh” value in the test on GRK4 is reported as 0%; in the test with GRK7, 0%; in the test on GSK3A, 23%; with GSK3B, 0%; in the test with HASPIN it was 55%; with HCK it was 97.7%. The “%Inh” value in the test with HIPK1, in the test with HIPK2, with HIPK3 and with HIPK4 was 0% each time.

For `Cc1nnc(-c2ccc3occ(-c4ccc(C(C)O)cc4)c3c2)o1` (stereo not shown), the “%Inh” value with GRK4 came out at 1%; in the test with GRK7, 11%; with GSK3A, 73%; with GSK3B, 19%; with HASPIN it was 29%; in the test with HCK it was 6%. In addition, the “%Inh” value in the test on HIPK1 was 67%; in the test on HIPK2 it was 56%; in the test with HIPK3 it was 41%; with HIPK4 it was 33%.

Turning to `Cc1ccc(C(=O)NCC(N)=O)cc1-n1c(C)cc(OCc2ccc(F)cc2F)c(Br)c1=O`, the “%Inh” value is given as 0% with GRK4; 0% with GRK7; 58% in the test with GSK3A; 0% in the test with GSK3B; 0% with HASPIN; 21% with HCK. In addition, the “%Inh” value with HIPK1 was determined as 46%; in the test on HIPK2 it was 0%; in the test with HIPK3, 0%; in the test with HIPK4 it was 0%.

On to `O=C(Nc1cccc(-c2nn3ncccc3c2-c2ccnc(Nc3cccc(C(F)(F)F)c3)n2)c1)c1c(F)cccc1F` [GSK299495], for which the “%Inh” value with GRK4 came to 2%; in the test with GRK7, 0%; in the test with GSK3A, 0%; in the test on GSK3B, 18%; with HASPIN, 2%; in the test on HCK it was 98.1%. Further, the “%Inh” value in the test with HIPK1 came to 0%; in the test with HIPK2, 0%; in the test on HIPK3 it was 1%; with HIPK4, 0%.

For the molecule `O=c1cc(N2CCOCC2)nc2n(Cc3cccc4ccccc34)ccn12` [GSK2333389], the “%Inh” value in the test on GRK4 is listed as 0%; with GRK7 it was 0%; in the test with GSK3A, 9%; in the test with GSK3B, 10%; in the test with HASPIN, 0%; in the test on HCK it was 0%. The “%Inh” value amounted to 0% in the test with HIPK1, 0% in the test on HIPK2, 21% in the test on HIPK3 and 5% in the test with HIPK4.

Take `COc1ccc(CNC(=O)NC2CCN(c3ccnc(Nc4ccc(OC)cc4)n3)C2)cc1` (stereo not shown) [GSK1379727]: the “%Inh” value is 4% in the test with GRK4; 0% with GRK7; 0% in the test on GSK3A; 0% with GSK3B; 19% with HASPIN; 0% in the test with HCK. Also, the “%Inh” value came to 0% in the test on HIPK1, 40% in the test with HIPK2, 23% in the test with HIPK3 and 0% in the test with HIPK4.
